Reference: PubChem BioAssay AID1117319 (Southern Research Institute, 2015)
Hit rate of the full screen: of about 260,000 compounds, about 1,500 (0.58%) were called active. About 5% were inconclusive and are not listed.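 Rule for the calls: active = inhibition above a set limit at one or more doses, reproduced on every date tested; inconclusive = results disagree between test dates, or hit never tested in dose response; inactive = the rest.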 A selection follows. Potency and affinity values are given separately.

These molecules were tested against Virion infectivity factor (Human immunodeficiency virus type 1 group M subtype B (isolate BH10)) + Virion infectivity factor (Human immunodeficiency virus type 1 group M subtype B (isolate BRU/LAI)) + Virion infectivity factor (Human immunodeficiency virus type 1 group M subtype B (isolate PCV12)) + Virion infectivity factor (Human immunodeficiency virus type 1 group M subtype B (isolate HXB2)) + DNA dC->dU-editing enzyme APOBEC-3G (Homo sapiens) (UniProt P69720+P69721+P69722+P69723+Q9HC16) (assay: inhibitors of Vif binding to APOBEC3G peptide, primary screen, biochemical, TR-FRET, GST-Vif 1-94, biotin-A3G peptide, dose response retest (AID 1117319;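 note: Vif residues 1-94 fused to GST binding biotinylated APOBEC3G peptide 110-148; 0% = full assay without inhibitor and 100% = GST in place of GST-Vif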)). Details: stronger effect = higher value.

inhibition, inactive:
Cc1nc(C(=O)O)nn1-c1cc(Cl)ccc1Cl 2.06%
Cc1cccc(N(C(=O)CNC(=O)c2ccco2)C(C(=O)NC2CCCC2)c2cccnc2)c1 (stereo not given) -6.56%
CN(C)S(=O)(=O)c1cccc(NC(=O)CSc2nncn2-c2ccccc2)c1 1.63%
COc1cc([C@H]2[C@@H]3CCCC[C@]3(O)CCN2Cc2ccccc2F)ccc1O 4.71%
O=C(CN1CC(=O)Oc2ccccc21)OCC(=O)c1cccc(Br)c1 20.7%
O=c1cc(-c2ccccc2)c2c([nH]1)CCCC2 -2.63%
O=c1cc(O)c(-c2ccccc2Cl)c(Cl)[nH]1 -2.11%
CC(c1ccccc1)n1c(SCC(=O)Nc2ccccc2)n[nH]c1=O (stereo not given) -10.8%
CCN(CC)c1ccc(C2Nc3cccc4cccc(c34)N2)c(O)c1 6.26%
Oc1ccccc1C1Nc2cccc3cccc(c23)N1 20%
Cc1ccc(-c2cc3cccc[n+]3cc2-c2ccc(C)cc2)cc1 10.5%
Cc1csc2cc(-c3cccc([N+](=O)[O-])c3)c(-c3cccc([N+](=O)[O-])c3)c[n+]12 1.42%
Cn1nccc1C(=O)Nc1ccc2c(c1)OCO2 -8.05%
O=C(CSc1nnc2scc(-c3ccc(Cl)cc3)n12)NCc1ccc2c(c1)OCO2 31.6%
Cc1c(NC(=O)CN2CCN(c3ccc(F)cc3)CC2)c(=O)n(-c2ccccc2)n1C -4.9%
Cc1c(NC(=O)CN2CCN(c3ccccc3)CC2)c(=O)n(-c2ccccc2)n1C 2.33%
C=CCn1c(=O)c2ccccc2n2c(SCc3nc4ccccc4s3)nnc12 0.94%
Cc1oc(-c2ccccc2F)nc1CS(=O)CC(=O)NCc1ccccc1 (stereo not given) -9.75%
Nn1cnnc1N/N=C/c1ccc(Cl)cc1Cl -0.88%
COc1ccc(-c2cc(C(=O)Nc3c(C)n(C)n(-c4ccccc4)c3=O)no2)cc1OC -4.54%
Cc1c(NC(=O)c2cc(-c3ccccc3)on2)c(=O)n(-c2ccccc2)n1C -2.53%
Cc1ccc(-c2cc(C(=O)Nc3c(C)n(C)n(-c4ccccc4)c3=O)no2)cc1 -0.77%
COc1ccc(-c2cc(C(=O)Nc3c(C)n(C)n(-c4ccccc4)c3=O)no2)cc1 -3.59%
Cc1ccc(NC(=O)C2CC(O)CN2C(=O)OCc2ccccc2)cc1C (stereo not given) -2.11%
CCc1nn2c(NCCOC)cc(C)nc2c1-c1ccc(F)cc1 -2.39%
